Compounds with a hit are over-represented: about 3.9% of the library has one in this group of screens.
3CLpro inhibitor: SARS-CoV 3CLpro protease inhibition. P0C6X7. recombinant SARS-CoV 3CLpro, quenched FRET peptide cleavage. inhibition, % at 6 µM. 0.14% of 290,000 active. AID 1706; in the data active means inhibition above about 12%
PrPC surface inh: reduces human prion protein on the cell surface. P04156. cell surface PrPC, TR-FRET read-out. inhibition, % at 13.8 µM. 0.43% of 370,000 active. AID 720596; in the data active means inhibition above about 24%; further: 0% = median of the test wells and 100% = reference compound wells
Vc quorum ag: inducers of Vibrio cholerae quorum light production without autoinducers. AID 588436. activation, % at 18.7 µM. V. cholerae BH1578 lux reporter, luminescence, 6 h. 0.16% of 350,000 active; in the data active means activation mostly above about 9.7%, no sharp cut-off
GDH-TPI inh: inhibits GDH-TPI coupling enzymes, artifact for Mtb FBA screen; inhibition, % at 4.8 µM; 1.2% of 360,000 active; GDH-TPI coupled enzyme counterscreen, NADH absorbance; in the data active means inhibition above about 30%;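 further: 0% = DMSO wells and 100% = wells lacking the enzyme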
Mtb FBA inh: inhibitors of M. tuberculosis fructose-bisphosphate aldolase; AID 588726; 2.3% of 360,000 active; P9WQA3; purified M. tuberculosis FBA, fluorescence read-out; inhibition, % at 1 µM; in the data active means inhibition above about 27%;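 further: 0% = vehicle and 100% = reference inhibitor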
Target sequence (P9WQA3 whole entry, looked up): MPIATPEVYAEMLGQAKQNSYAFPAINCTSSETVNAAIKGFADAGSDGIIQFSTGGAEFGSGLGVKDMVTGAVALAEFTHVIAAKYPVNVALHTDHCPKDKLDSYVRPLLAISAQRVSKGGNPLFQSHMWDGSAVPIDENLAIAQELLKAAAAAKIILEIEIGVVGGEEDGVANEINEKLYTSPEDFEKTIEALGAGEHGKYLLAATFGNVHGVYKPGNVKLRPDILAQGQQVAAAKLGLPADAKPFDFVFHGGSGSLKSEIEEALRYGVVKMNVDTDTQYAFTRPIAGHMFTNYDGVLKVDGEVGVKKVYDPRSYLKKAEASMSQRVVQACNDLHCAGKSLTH
PrPC confirm: confirmation of inhibitors of cell surface human prion protein | shares compounds with PrPC surface inh | cell surface PrPC level, TR-FRET | inhibition, % at 13.8 µM | 65% of 1,500 active; in the data active means inhibition above about 25%
LD9 cytotox: kills or reduces viability of LD9 cells in PrPc counter-screen. AID 743201. 29% of 1,500 active. inhibition, % at 13.8 µM. shares compounds with PrPC surface inh. LD9 cells cytotoxicity, luminescence viability; in the data active means inhibition above about 9.5%
* hit, by the source's call.

For CCOc1ccc(/C(O)=C2\C(=O)C(=O)N(c3cc(C)on3)C2c2ccccc2OC)cc1 (centres undefined) the results were 3CLpro inhibitor 6, PrPC surface inh 35*, Vc quorum ag 0, GDH-TPI inh 19, Mtb FBA inh -2, PrPC confirm 55* and LD9 cytotox 0.
`NC(=S)c1cc2cc(Br)ccc2oc1=O` gave 3CLpro inhibitor -3, PrPC surface inh -1, Vc quorum ag inactive, GDH-TPI inh 5 and Mtb FBA inh -1.
For CCOC(CNC(=O)C1CCN(S(=O)(=O)c2ccc3nc4c(c(C(=O)O)c3c2)CCCCC4)CC1)OCC the results were 3CLpro inhibitor -7, PrPC surface inh 1, Vc quorum ag -1, GDH-TPI inh 0 and Mtb FBA inh -3.
For Cc1ccc(S(=O)(=O)NCc2ccc3c(c2)cc(C)n3C)cc1 the results were 3CLpro inhibitor 2, PrPC surface inh 37*, Vc quorum ag 0, GDH-TPI inh 15, Mtb FBA inh -1, PrPC confirm 6 and LD9 cytotox -4.
COc1cccc(OCc2cc(C(=O)N(C)Cc3nc4ccccc4[nH]3)no2)c1 was read as 3CLpro inhibitor -3, PrPC surface inh 29*, Vc quorum ag inactive, GDH-TPI inh 4, Mtb FBA inh 0, PrPC confirm 39* and LD9 cytotox 2.
S=C1NC2=C(C(c3ccc(Br)cc3)N1)N1CCC2CC1 (centres undefined) was read as 3CLpro inhibitor -8, PrPC surface inh 26*, Vc quorum ag 0, GDH-TPI inh 0, Mtb FBA inh 0, PrPC confirm 25* and LD9 cytotox 0.
`Cc1nc2ccc(Br)cc2c(-c2ccccc2)c1C(=O)O` gave 3CLpro inhibitor 0, PrPC surface inh 62*, Vc quorum ag inactive, GDH-TPI inh 4, Mtb FBA inh 0, PrPC confirm 82* and LD9 cytotox 1.
For Cc1cc(OCC(=O)Nc2cc(C(C)(C)C)on2)ccc1[N+](=O)[O-] the results were 3CLpro inhibitor 0, PrPC surface inh 7, Vc quorum ag inactive, GDH-TPI inh 10 and Mtb FBA inh 2.
O=C(Cc1ccccc1)NCc1ccc(-n2cccc2)cc1 was read as 3CLpro inhibitor 0, PrPC surface inh 5, Vc quorum ag -1, GDH-TPI inh -3 and Mtb FBA inh -4.
`COC(=O)[C@]12C[C@H](CC(=O)N3CCCC3)C(=O)N(CCC3=CCCCC3)C1=C[C@H](C(C)C)O[C@@H]2C1CC1` gave PrPC surface inh 28*, PrPC confirm 31* and LD9 cytotox -3.
Screening CC1=CC2OC3CC4OC(=O)C=CC=CC(=O)OCCC(C)C(O)C(=O)OCC2(CC1)C4(C)C31CO1 (centres undefined) returned PrPC surface inh 82*, Vc quorum ag inactive, GDH-TPI inh 3, Mtb FBA inh -1, PrPC confirm 94* and LD9 cytotox 69*.
Screening Cc1cccc(-c2cccc3c4c([nH]c23)[C@@H]2C[C@H](N(C)C(=S)Nc3ccc(C#N)cc3)[C@H]([C@H](C)O)CN2CC4)c1 returned PrPC surface inh -6.
CCOc1ccc(OCC(=O)N2CCC3(CC2)CC(=O)c2ccccc2O3)cc1 was read as PrPC surface inh -11, Vc quorum ag inactive, GDH-TPI inh 8 and Mtb FBA inh 7.
Screening N#CC1=C2SCN(Cc3ccccc3)CN2C(=O)CC1c1cccs1 (centres undefined) returned 3CLpro inhibitor 0, PrPC surface inh 27*, Vc quorum ag 0, GDH-TPI inh 9, Mtb FBA inh -1, PrPC confirm 56* and LD9 cytotox -3.
Screening Cc1ccc(CN2CCN(CCCn3cccn3)CC2CCO)cc1 (centres undefined) returned 3CLpro inhibitor -1, PrPC surface inh -11, Vc quorum ag 1, GDH-TPI inh -2 and Mtb FBA inh 4.
For Cc1cc(=O)oc2c(C(=O)/C=C/c3ccccc3)c(O)ccc12 the results were 3CLpro inhibitor -5, PrPC surface inh -4, Vc quorum ag inactive, GDH-TPI inh 2 and Mtb FBA inh 8.
NC(=O)c1cc(NC(=O)c2cc(Br)c(Br)s2)cc(C(N)=O)c1 was read as 3CLpro inhibitor 0, PrPC surface inh 46*, Vc quorum ag 3, GDH-TPI inh 1, Mtb FBA inh 4, PrPC confirm 47* and LD9 cytotox 0.
